Source: PubChem BioAssay (National Center for Advancing Translational Sciences (NCATS))
Most compounds without a hit are left out; they make up all but 3% or so of the library.
ERK AVP inh – blocks ERK signaling stimulated by vasopressin. HEK293-V1b, vasopressin-stimulated pERK AlphaScreen. Potency, µM (doses to about 57.5 µM), actives largely listed as inhibitors. 72,000 tested, 0.99% active; also: nearly all actives have a fitted effect of over 55% in size
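Phosphorylated ERK1/2 detected via AlphaScreen bead proximity in lysates of V1b-expressing HEK293 cells given 25 nM vasopressin for 5 min after 30 min compound exposure (37 °C). AC50 from Hill equation; basal DMSO 0%, vasopressin 100%.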
Tau filament bind – binds recombinant human tau filaments; recombinant tau filaments, thioflavin S fluorescence, 15 h; filaments grown with octadecylsulfate alongside compound; Potency, µM (highest dose often 57.1 µM); 71,000 tested, 2% active; AID 596;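 also: actives lower thioflavin S fluorescence by blocking filaments or displacing dye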
Target sequence (P10636 whole entry, looked up): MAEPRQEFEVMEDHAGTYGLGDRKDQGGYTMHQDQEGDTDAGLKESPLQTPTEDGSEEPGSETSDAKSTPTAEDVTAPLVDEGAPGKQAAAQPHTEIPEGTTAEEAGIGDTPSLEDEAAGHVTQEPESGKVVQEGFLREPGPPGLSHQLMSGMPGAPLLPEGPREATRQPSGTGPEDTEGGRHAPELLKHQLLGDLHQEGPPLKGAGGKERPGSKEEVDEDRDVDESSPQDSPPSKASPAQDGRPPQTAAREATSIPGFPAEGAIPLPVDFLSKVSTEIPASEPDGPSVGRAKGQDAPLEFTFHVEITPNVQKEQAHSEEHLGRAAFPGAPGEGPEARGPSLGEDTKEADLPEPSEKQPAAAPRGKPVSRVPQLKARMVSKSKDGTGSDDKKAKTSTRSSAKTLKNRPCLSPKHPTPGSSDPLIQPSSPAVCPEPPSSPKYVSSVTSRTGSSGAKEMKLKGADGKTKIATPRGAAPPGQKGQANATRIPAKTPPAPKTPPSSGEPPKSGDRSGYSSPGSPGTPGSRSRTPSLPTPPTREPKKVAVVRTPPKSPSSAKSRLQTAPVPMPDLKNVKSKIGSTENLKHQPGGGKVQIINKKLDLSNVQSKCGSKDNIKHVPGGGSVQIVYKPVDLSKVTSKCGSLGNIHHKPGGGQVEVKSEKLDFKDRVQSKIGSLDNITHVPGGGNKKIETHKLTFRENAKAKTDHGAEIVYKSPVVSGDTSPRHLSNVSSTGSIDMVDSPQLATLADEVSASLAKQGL
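Recombinant tau protein (human, 1 uM final) plus 30 uM ODS in HEPES pH 7.4 with NaCl, DTT and thioflavine S. Compound present from the start; fluorescence at 510 nm after 15 h, 37 C.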
Hsp90 Hop PPI – changes Hsp90-Hop TPR2A binding signal, up or down | AlphaScreen TPR2A-His6 binding biotin-Hsp90 C-terminal peptide | 71,000 tested, 0.44% active | Potency, µM (doses to about 57 µM); active = well fitted curve in either direction with a large enough effect; inconclusive = small, poorly fitted or top-dose-only effect, or another doubt
UbGFP stabilizer – inhibits proteasome, raising ubiquitin-GFP reporter fluorescence | Ubiquitin-GFP reporter cells, proteasome inhibition, GFP fluorescence; response scale: untreated = 0%, 10 µM MG-132 = 100% | Potency, µM (titrated, usually from 45.9 µM), usual class: activators | 67,000 tested, under 10 active | AID 526; active = well fitted activation curve with a large enough effect, not every such curve was filed as active; inconclusive = small, poorly fitted or top-dose-only effect, or another doubt; inactive = no such curve, though single readings can be large or run the other way
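Proteasome blockade was scored as a rise in GFP-expressing U2OS cells carrying a ubiquitin(G76V)-GFP construct, imaged after 4 hr compound treatment at 37 °C across a 46 uM–2.9 nM series.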
GFP derepression – derepresses silenced GFP locus in mouse C127i cells. AID 597. Potency, µM (highest dose often 46.1 µM). 68,000 tested, 0.09% active. mouse C127i GFP locus derepression, cytometry, 30 h
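Read-out is the number of GFP-positive cells, scored as fluorescent objects 20 to 120 um wide, reflecting derepression of a silenced CMV-GFP reporter in murine C127i cells after 30 h compound exposure at 37 C.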
HBB splice mod – alters splicing of the hemoglobin beta chain; HBB splicing reporter cell assay, activation; EGFP reporter with mutant IVS2-654 intron; response scale: normalised to 500 nM splice-correcting PNA; Potency, µM (top dose mostly 46.1 µM), actives largely listed as activators; 65,000 tested, 0.06% active
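Compounds were applied for 2 days to HeLa EGFP-654 cells, 500/well in Optimem with 2% FCS. The reporter's EGFP is disrupted by mis-splicing of beta-globin intron IVS2-654. Readout: summed well GFP fluorescence from 488 nm laser scanning; reference was 500 nM antisense […] 654 PNA.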
A number is an active result; n = inactive; u = inconclusive; x = not tested or not shown; ! = not active in a repeat; [ ] = dose if it differs, or a comment. Unless noted, calls follow the shape of the dose curve; as a rule, active = well fitted curve in the direction sought with a large enough effect; inconclusive = small, poorly fitted or top-dose-only effect, or another doubt; inactive = no such curve, though single readings can be large; an effect the other way counts as inactive or inconclusive.

SMILES	ERK AVP inh	Tau filament bind	Hsp90 Hop PPI	UbGFP stabilizer	GFP derepression	HBB splice mod
CN1Cc2ccccc2[C@@H]2c3cccc4[nH]cc(c34)C[C@H]21	u	25µM	n	n	n	x
Nc1nc(N)c(N=Nc2ccc([As](=O)(O)O)c(O)c2)c(N)n1	n[11.5 µM]	n[11.4 µM]	n[11 µM]	n[9.17 µM]	n[9.22 µM]	n[9.22 µM]
CN1C[C@@H](CNC(=O)OCc2ccccc2)C[C@H]2c3cccc4c3c(cn4C)C[C@@H]21	x	n	n	n	n	n
CN(C)CCC(C#N)(c1ccccc1)c1ccccc1	n[11.5 µM]	n[11.4 µM]	n[11 µM]	n[9.17 µM]	n[9.22 µM]	n[9.22 µM]
[O]=[Cr](=[O])([OH])[O][Cr](=[O])(=[O])[OH]	n	1.26µM!	u	x	x	u
O=C(O)[C@@H]1[C@H](C(=O)O)[C@]2(Cl)C(Cl)=C(Cl)[C@@]1(Cl)C2(Cl)Cl	u	n[11.4 µM]	n[11 µM]	n[9.17 µM]	3.16µM	n[9.22 µM]
O=[As](O)(O)c1ccc(N=Nc2ccc(O)cc2)cc1	n[11.5 µM]	3.16µM	n[11 µM]	n[9.17 µM]	n[9.22 µM]	n[9.22 µM]
c1ccc2c(c1)-c1cccc3cccc-2c13	n	n	32µM	x	x	n
C[C@@]12CC[C@H]3[C@@H](CCC4=C(O)C(=O)CC[C@]43C)[C@H]1CCC2=O	n	n	n	n	n	n
O=C(O)Cc1cccnc1C(=O)O	n	u	7.94µM	n	n	x
N#CC(C#N)=Cc1cc(O)c(O)c(O)c1	n	n	7.9µM	n	n	n
CCCCCCC[n+]1ccc(-c2cc[n+](CCCCCCC)cc2)cc1	n	15.8µM	n	n	n	x
CNc1ccc2oc(C[C@H]3O[C@]4(CC[C@H]3C)O[C@H]([C@H](C)C(=O)c3ccc[nH]3)[C@H](C)C[C@H]4C)nc2c1C(=O)O	5.01µM	39.8µM	n	n	n	x
O=C(O)[C@H]1CCN1	n	n	n	n	n	n
O=C(O)[C@@H]1C[C@H]2C[C@@H](CP(=O)(O)O)CC[C@H]2CN1	n	32µM	n	n	n	x
Cc1cc(N=Nc2ccccc2C)ccc1N	u	7.9µM	u	x	x	n
C[C@@]12Cc3cnc(-c4ccccc4)nc3C[C@@H]1CC[C@@H]1[C@H]3CC[C@@](C)(O)[C@]3(C)CC[C@@H]12	n[11.5 µM]	n[11.4 µM]	n[11 µM]	n[9.17 µM]	n[9.22 µM]	n[9.22 µM]
C[C@H](c1ccccc1)N1CCN([C@@H](C)c2ccccc2)CC1	n[11.5 µM]	n[11.4 µM]	n[11 µM]	n[9.17 µM]	n[9.22 µM]	n[9.22 µM]
CC(=O)[C@@H]1CC[C@@H]2[C@H]3CC[C@H]4C[C@@H](O)CC[C@]4(C)[C@@H]3C(=O)C[C@]21C	x	n	n	n	n	n
CCCN1CCO[C@@H]2c3cc(O)ccc3OC[C@@H]21	n	39.8µM	n	n	n	x
N[C@@H](Cc1cc(O)c(O)cc1O)C(=O)O	n	25.1µM	7.94µM	n	n	n
Brc1ccc(Oc2ccc(Br)cc2Br)c(Br)c1	n	n	31.6µM	x	x	n
CN1CC[C@]2(C)c3cc(O)ccc3N(C)[C@@H]12	n	31.6µM!	n	n	n[9.22 µM]	n
O=C1c2ccccc2C(=O)c2ccccc21	n	x	x	x	x	x
Oc1ccc2c3c1O[C@@H]1c4[nH]c5c(c4C[C@@]4(O)[C@@H](C2)N(CC2CC2)CC[C@]314)C[C@]1(O)[C@@H]2Cc3ccc(O)c4c3[C@@]1(CCN2CC1CC1)[C@H]5O4	n	n	u	n	n	n
CCCCOCCCn1c(N)c(C(=O)OCCOC)c2nc3ccccc3nc21	x	x	x	x	n	x
O=[N+]([O-])c1ccc2c3c(cccc13)CC2	n	25.1µM	n	x	x	n
COc1cc2c(cc1OC)[C@@]13CCN4C=C5CCO[C@H]6CC(=O)N2[C@@H]1[C@@H]6[C@H]5C[C@H]43	n[11.5 µM]	n[11.4 µM]	n[11 µM]	n[9.17 µM]	n[9.22 µM]	n[9.22 µM]
CC1=C(O)C(=O)C=C2C1=CC=C1[C@]2(C)CC[C@@]2(C)C3C[C@](C)(C(=O)O)CC[C@@]3(C)CC[C@@]12C (stereo not given in full)	31.6µM	x	x	x	x	x
C[CH2][Hg][S]c1ccccc1C(=O)O	10µM	x	x	x	x	x
